# Compound activity (PubChem BioAssay)
# Rows were chosen to be rich in hits. Some 3.8% of all compounds tested hit in one or more screens of this group.
# PrP 5UTR inh = suppresses PrP 5' UTR mRNA reporter expression; cell-based PrP 5' UTR mRNA reporter, plate reader; inhibition, % (test concentration not listed); 0.35% of 340,000 active; AID 488862; in the data active means inhibition above about 52%; further: 0 = median of the neutral control wells
# Mtb FBA inh = inhibitors of M. tuberculosis fructose-bisphosphate aldolase; purified M. tuberculosis FBA, fluorescence read-out; inhibition, % at 1 µM; 2.3% of 360,000 active;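 further: 0% = vehicle and 100% = reference inhibitor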
# Target sequence (P9WQA3 whole entry, looked up): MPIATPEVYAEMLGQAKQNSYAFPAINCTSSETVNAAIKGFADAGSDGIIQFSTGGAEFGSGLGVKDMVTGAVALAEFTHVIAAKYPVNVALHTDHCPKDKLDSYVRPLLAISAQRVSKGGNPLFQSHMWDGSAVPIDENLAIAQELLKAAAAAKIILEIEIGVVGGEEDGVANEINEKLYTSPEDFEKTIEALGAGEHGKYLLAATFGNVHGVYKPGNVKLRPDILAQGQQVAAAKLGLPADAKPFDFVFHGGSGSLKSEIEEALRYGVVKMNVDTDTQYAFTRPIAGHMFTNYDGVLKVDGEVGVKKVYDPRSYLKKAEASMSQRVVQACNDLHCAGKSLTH
# Yp Topo-I inh = blocks Yersinia pestis topoisomerase I activity | 0.064% of 360,000 active | AID 504884 | activity, % at 10 µM | Y. pestis Topo-I cleavage product accumulation, plate reader; in the data active means activity above about 50%, passing the limit was not always enough
# Mtb hypoxia inh = Mtb hypoxia fluorescent reporter inhibition; M. tuberculosis hypoxia-regulated fluorescent reporter, fluorescence; fluorescence inhibition, % (no concentration beside the values); 0.1% of 300,000 active; AID 1159583; in the data active means fluorescence inhibition mostly above about 23%, no sharp cut-off; inactive means mostly below about 17%
# GDH-TPI counter-1 = GDH-TPI coupled enzyme inhibition counter-screen | inhibition, % at 4.8 µM | GDH-TPI coupled enzyme counterscreen, NADH absorbance | 1.2% of 360,000 active; in the data active means inhibition above about 30%;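 further: 0% = DMSO wells and 100% = wells lacking the enzyme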
# PrPC surface inh = reduces human prion protein on the cell surface | inhibition, % at 13.8 µM | cell surface PrPC, TR-FRET read-out | 0.43% of 370,000 active; in the data active means inhibition above about 24%; further: 0% = median of the test wells and 100% = reference compound wells
# Mtb FBA confirm = Mtb FBA inhibition, confirmed; shares compounds with Mtb FBA inh; purified M. tuberculosis FBA, fluorescence read-out; 78% of 5,600 active; inhibition, % at 1 µM;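 further: 0% = vehicle wells and 100% = reference inhibitor wells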
# GDH-TPI counter-2 = inhibits GDH-TPI coupling enzymes, flagging Mtb FBA hits. shares compounds with Mtb FBA inh. GDH-TPI coupled enzyme counterscreen, fluorescence. inhibition, % at 1 µM. 81% of 5,600 active. AID 652141; in the data active means inhibition above about 10%
# GDH-TPI DR = GDH-TPI dose response counter-screen for Mtb FBA | GDH-TPI coupled enzyme assay, fluorescence, artifact counterscreen | 79% of 170 active | IC50, µM | shares compounds with Mtb FBA inh; call rule not given here
# Starred values were filed as active, the others as inactive; . = no result shown; + = active, no number. Unless noted, no stated cut-off is given here; in the data, active means inhibition above about 27%; inactive means the rest.
SMILES,PrP 5UTR inh,Mtb FBA inh,Yp Topo-I inh,Mtb hypoxia inh,GDH-TPI counter-1,PrPC surface inh,Mtb FBA confirm,GDH-TPI counter-2,others
O=C(O)CNS(=O)(=O)c1ccc2c(c1)C(=O)c1cc(S(=O)(=O)NCC(=O)O)ccc1-2,-10,2,6,19,12,-71,.,.,
CCCCNC(=O)CCC(=O)Nc1ccc2nc(N3CCOCC3)cc(C)c2c1,-42,62*,0,4,3,2,4,-7,
Cn1c(=O)c2cc(NC(=S)NC3CCCCC3)ccc2n1Cc1cccc(C(F)(F)F)c1,.,16,23,.,2,4,.,.,
O=C(c1ccc2c3c(cccc13)CC2)C1CCCN(CC2CC2)C1 (stereo unspecified),-12,33*,7,-1,8,-5,6,-2,
COc1ccc2cc(C(=O)C3CCCN(C(=O)c4cnn(C(C)C)c4)C3)ccc2c1 (stereo unspecified),-25,105*,25,-14,14,5,50*,39*,
CC(NC(=O)c1nc[nH]c1C(=O)NCC(=O)OCc1ccccc1)c1ccccc1 (stereo unspecified),.,.,.,0,.,.,.,.,
COc1ccc(-c2c[n+]3c4n2CCCCC4=C(c2ccc(Br)cc2)C3)cc1,-5,75*,12,-10,8,-1,136*,105*,
COC(=O)[C@]1(CC(C)C)NC(c2ccc(-c3ccc(Cl)c(Cl)c3)cc2)C2C(=O)N(C)C(=O)C21 (stereo partly specified),.,.,.,11,.,.,.,.,
CCOC(=O)C1CCN(C(=O)c2cnn3c(C)cc(C)nc23)CC1,-22,35*,7,.,10,0,76*,55*,
COc1ccc(-c2cc(C(=O)NCC3CCCO3)c3cc(C)ccc3n2)cc1 (stereo unspecified),-17,76*,-2,-6,12,-4,107*,72*,
CCOC(=O)N1CCN(C(=O)c2cccn3c(=O)c4c5c(sc4nc23)CCCC5)CC1,-13,5,-6,2,12,-5,.,.,
CCOC(=O)N1CCN(C(=O)c2ccc3nc4ccsc4c(=O)n3c2)CC1,-19,29*,6,.,25,-17,4,7,
O=c1cc(/C=C/c2c(F)cccc2Cl)[nH]c2ccccc12,-124,45*,1,2,14,6,53*,33*,
O=C(NN=Cc1ccncc1)NC12CC3CC(CC(C3)C1)C2,.,.,.,4,.,.,.,.,
O=C(O)c1ccc(-c2ccccc2)[nH]c1=O,-13,106*,-3,12,19,-8,+,+,
CC(=NNC(=O)c1cccnc1)c1c(O)cc(C)oc1=O,.,.,.,2,.,.,.,.,
CCN1C(=O)[C@H]2[C@@H](c3ccc(-c4ccc(OC)cc4)c(OC)c3)N[C@@](C)(C(=O)OC)[C@H]2C1=O,-4,35*,25,.,1,-5,39*,43*,
CCOc1ccc2[nH]c3c(NCCOC)ncnc3c2c1,-24,71*,0,0,-1,7,64*,48*,
COc1ccc2c(c1)CCC1(C)CC(=O)C=C21 (stereo unspecified),.,39*,4,.,37*,-5,46*,45*,
Cc1cc(-c2ccccc2)c2nncn2n1,-45,45*,16,10,-3,-22,+,+,
CC(=O)Nc1nnc(-c2ccccn2)o1,-21,31*,1,1,-2,-3,+,153*,
CC(C)(C)c1nc(SCC(=O)Nc2nc3c(s2)CCCC3)c2ccccc2n1,17,1,-1,-1,12,2,.,.,
Cn1cccc1C=NNC(=O)c1sc2cc(Cl)ccc2c1Cl,.,.,.,8,.,.,.,.,
C=C1C2CCC3C(O)[C@@]2(CC(O)[C@@]2(O)C1CC(O)C2(C)C)C[C@@]3(C)O (stereo partly specified),.,.,.,7,.,.,.,.,
CC(C)C[C@@]12C(=O)N(c3cccc(F)c3)C(=O)N1C(c1ccc(Cl)cc1)C1C(=O)N(C3CCCCC3)C(=O)C12 (stereo partly specified),.,.,.,-1,.,.,.,.,
SMILES,PrP 5UTR inh,Mtb FBA inh,Yp Topo-I inh,Mtb hypoxia inh,GDH-TPI counter-1,PrPC surface inh,Mtb FBA confirm,GDH-TPI counter-2,others
CCc1ccccc1NC(=O)CCN1C(=O)C2CC=CCC2C1=O (stereo unspecified),-22,-2,5,7,3,-3,.,.,
Cc1coc2c(C)c3oc(=O)c(CCC(=O)NCCCN4CCCC4=O)c(C)c3cc12,-9,10,7,.,6,-2,.,.,
Cc1onc(-c2ccccc2Cl)c1C(=O)Nc1ccc(F)c(F)c1,-26,0,0,12,4,-4,.,.,
CCC(=O)Nc1c(C#N)c2nc3ccccc3nc2n1-c1ccccc1C,-16,36*,-1,5,9,-3,76*,64*,
COc1ccc(-n2c(N)c(C(=O)NCC3CCCO3)c3nc4ccccc4nc32)c(OC)c1 (stereo unspecified),-9,104*,-5,-8,15,-18,73*,71*,
CN(C)c1ccc(/C=C/c2nc3ccccc3c(=O)n2-c2ccc(C(=O)O)cc2)cc1,-14,-8,25,-10,20,-1,.,.,
CON=C1CCn2c1c(C)c1ccccc12,.,.,.,2,.,.,.,.,
Cc1ccc(Nc2nnc(-c3ccccc3N)o2)cc1C,-154,49*,2,14,7,8,11,3,GDH-TPI DR=3.1*
COc1ccccc1CCN=C(N)NS(=O)(=O)c1ccccc1F,-13,51*,4,11,3,2,+,175*,
Cc1cccc(C2=NN(c3ccc(Br)cc3)C(C(=O)N3CCOC3=O)C2c2ccc(F)cc2)c1 (stereo unspecified),.,.,.,-3,.,.,.,.,
O=c1c(C=NNS(=O)(=O)c2ccccc2)coc2ccc(Cl)cc12,.,.,.,8,.,.,.,.,
O=[N+]([O-])c1ccc(C=NNc2nc(NCc3ccccc3)nc(N3CCOCC3)n2)cc1,.,.,.,-2,.,.,.,.,
Cc1c(Cc2ccccc2)c(=O)oc2cc(OCC(=O)NCC(O)c3ccccc3)ccc12 (stereo unspecified),-6,79*,25,-3,12,10,+,+,
COc1ccc(CCn2c(=N)c(C(=O)NCC3CCCO3)cc3c(=O)n4cccc(C)c4nc32)cc1 (stereo unspecified),6,14,1,.,13,-37,.,.,
CN(Cc1c(C(=O)NN=Cc2ccc(O)cc2)nnn1-c1nonc1N)c1ccccc1,.,.,.,-4,.,.,.,.,
COc1cc(/C=N/n2cc(-c3ccccc3)[nH]c2=S)cc(OC)c1O,-11,43*,-5,.,26,0,80*,64*,
Nc1ccccc1C(=O)NCc1ccccc1,-13,44*,-1,.,-5,2,1,4,
